Results on 29 compounds are retold here after PubChem BioAssay (NCATS).

Records with an inconclusive call do not appear. Activity calls are given as the source filed them. Unless noted, calls come from the whole dose curve; as a rule, active = well fitted inhibition curve with a large enough effect; inconclusive = small, poorly fitted or top-dose-only effect; inactive = no such curve, though single readings can be large or run the other way.

Test [1] is described as follows: qHTS to identify inhibitors of the type 1 interferon - major histocompatibility complex class I in skeletal muscle: primary screen against the NCATS Mechanism Interrogation Plate v5.0 (MIPE) Libary (AID 1347411). Note: nearly all actives have a fitted effect of over 65% in size. The procedure, abridged: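 Luminescence from HiBiT-tagged endogenous HLA-B*08:01 served as the MHC class I read-out. CRISPR-engineered C25cl48 human myoblasts received 4.0 ng/ml IFN-beta plus compound for 24 hrs, with an 11-point, 1:3 series topping at 46 uM final.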
For orientation: qHTS replaces the single test concentration by a dilution series.

Test [2] can be described thus: Cytotoxicity counterscreen for inhibitors of SARS-CoV-2 cell entry (AID 1645845; calls by dose curve; note: nearly all actives have a fitted effect of over 50% in size). Conditions: outcome: dose series up to 57.1 µM unless noted. A digest of the protocol:
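HEK293-ACE2 cells (Expi293F stably expressing human ACE2) seeded overnight, then compound for 1 h plus 48 h at 37C. Viability as ATP content by luminescence; normalized to wells with cells and media-only wells.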
On the technique in general: Counterscreens check selectivity or assay interference.
Potency is the fitted concentration of half-maximal effect.

Turning to `COc1cc(C)[nH]c(=O)c1CNC(=O)c1c(C)n([C@H](C)C2CCN(CC(F)(F)F)CC2)c2ccccc12`, the Potency result in test [1] and in test [2] was “inactive” throughout.
As for `COc1cc2cc(c1Cl)N(C)C(=O)C[C@H](OC(=O)C(C)C)[C@]1(C)O[C@@H]1[C@H](C)[C@@H]1C[C@@](O)(NC(=O)O1)[C@H](OC)/C=C/C=C(\C)C2`, in test [1], the Potency entry is “inactive”.
Regarding `CN1C(=O)[C@@H](NC(=O)[C@H](CCC(F)(F)F)[C@H](CCC(F)(F)F)C(N)=O)N=C(c2ccccc2)c2ccccc21`, the Potency entry in test [1] and in test [2] was “inactive” each time.
As for `COC12C(COC(N)=O)C3=C(C(=O)C(C)=C(N)C3=O)N1CC1C2N1C` (centres undefined), the Potency entry in test [1] and in test [2] was “inactive” in each case.
`CC(=O)O[C@@]12CO[C@@H]1C[C@H](O)[C@@]1(C)C(=O)[C@H](O)C3=C(C)[C@@H](O)C[C@@](O)([C@@H](OC(=O)c4ccccc4)[C@H]21)C3(C)C`: the Potency result in test [1] and in test [2] was “inactive” throughout.
As for `Cn1c(/C=C/CO)c(CO)c2c1C(=O)C=C(N1CC1)C2=O`, the Potency entry in test [1] and in test [2] was “inactive” each time.
Take `CC(C)(O)/C=C\C(=O)[C@](C)(O)[C@H]1[C@H](O)C[C@]2(C)[C@@H]3CC=C4[C@@H](C=C(O)C(=O)C4(C)C)[C@]3(C)C(=O)C[C@@]12C`: in test [1], the Potency is 3300 nM (active).
For the compound `CO[C@H]1CCC(O[C@H]2C[C@H]([C@]3(C)CC[C@]4(C[C@H](O)[C@@H](C)[C@@H]([C@@H](C)/C=C(\C)C(=O)[C@H](C)C[C@H](C)C(=O)O)O4)O3)O[C@]3(O[C@@H]([C@H]4O[C@@](O)(CO)[C@H](C)C[C@@H]4C)C[C@@H]3C)[C@@H]2C)O[C@@H]1C` (some centres undefined), in test [2], the Potency result was “inactive”.
For `COC(=O)[C@@]12OC[C@]34[C@H]([C@@H](O)[C@@H]1O)[C@@]1(C)CC(=O)C(O)=C(C)[C@@H]1C[C@H]3OC(=O)[C@H](OC(=O)/C=C(\C)C(C)C)[C@@H]24`, the Potency in test [1] is 65.8 nM (active).
On to `COC[C@H]1OC(=O)c2coc3c2[C@@]1(C)C1=C(C3=O)[C@@H]2CC[C@H](O)[C@@]2(C)C[C@H]1OC(C)=O`, for which the Potency entry in test [1] and in test [2] was “inactive” in each case.
`Cc1[nH]ncc1-c1cc2nc([C@@H]3CC4CCN3CC4)[nH]c(=O)c2s1`: the Potency in test [1] is 7390 nM (active).
With `N#CC(O[C@@H]1O[C@H](CO[C@@H]2O[C@H](CO)[C@@H](O)[C@H](O)[C@H]2O)[C@@H](O)[C@H](O)[C@H]1O)c1ccccc1` (some centres undefined), the Potency result in test [1] and in test [2] was “inactive” in each case.
Take `C[C@@]12OC(=O)[C@]1([C@@H](O)[C@@H]1C=CCCC1)NC(=O)[C@@H]2CCCl`: the Potency in test [1] was 29.4 nM (active).
As for `O=C(O)CNC(=O)C1C(=O)N(C2CCCCC2)C(=O)N(C2CCCCC2)C1=O`, the Potency entry in test [1] and in test [2] was “inactive” throughout.
Turning to `C/C=C(\C)C(=O)N[C@@H](c1ccccc1)[C@@H](O)C(=O)O[C@H]1C[C@@]2(O)[C@@H](OC(=O)c3ccccc3)[C@@H]3[C@]4(OC(C)=O)CO[C@@H]4C[C@H](O)[C@@]3(C)C(=O)[C@H](OC(C)=O)C(=C1C)C2(C)C`, the Potency result in test [1] and in test [2] was “inactive” each time.
With `CO/C1=C/C(C)=C\[C@@H](C)[C@@H](O)[C@@H](C)C/C(C)=C\C=C/[C@H](OC)[C@@H]([C@@H](C)[C@@H](O)[C@H](C)[C@@]2(O)C[C@@H](O)[C@H](C)[C@@H](C(C)C)O2)OC1=O`, the Potency entry in test [1] is “inactive”. Also, in test [2], the Potency was 1580 nM (active).
Take `COC(=O)[C@]12CCC(C)(C)C[C@H]1[C@H]1C(=O)C=C3[C@@]4(C)C=C(C#N)C(=O)C(C)(C)[C@@H]4CC[C@@]3(C)[C@]1(C)CC2`: the Potency in test [1] is 1170 nM (active); in test [2], 2820 nM (active).
For `C[C@]12COC(=O)C[C@@H]1CC[C@@H]1[C@@H]2CC[C@@]2(C)[C@H]1CC[C@]2(C)O`, the Potency result in test [1] and in test [2] was “inactive” each time.
`CC(N[C@H]1C[C@@H]1c1ccccc1)c1ccc2c(c1)OCCO2` (some centres undefined): the Potency result in test [1] and in test [2] was “inactive” each time.
With `CC1(C)CC[C@]2(NC(=O)C(C)(F)F)CC[C@]3(C)[C@H](C(=O)C=C4[C@@]5(C)C=C(C#N)C(=O)C(C)(C)[C@@H]5CC[C@]43C)[C@@H]2C1`, in test [1], the Potency is 1310 nM (active).
With `Cn1c(COP(=O)(NCCBr)NCCBr)cnc1[N+](=O)[O-]`, the Potency entry in test [1] and in test [2] was “inactive” throughout.
Consider `CC(C)[C@]12O[C@H]1[C@@H]1O[C@@]13[C@@]1(C)CCC4=C(COC4=O)[C@@H]1C[C@@H]1O[C@@]13C2=O`, for which the Potency in test [1] is 131 nM (active).
Regarding `C[C@@H](C1CC[C@@]2(O)C3=CC(=O)[C@@H]4C[C@@H](O)[C@@H](O)C[C@]4(C)[C@H]3CC[C@]12C)[C@H](O)CCC(C)(C)O` (some centres undefined), the Potency result in test [1] and in test [2] was “inactive” in each case.
For the compound `C=C(C)[C@@H]1CCC(C)=C[C@H]1c1c(O)cc(CCCCC)cc1O`, in test [1], the Potency is 33000 nM (active). Further, in test [2], the Potency entry was “inactive”.
In the case of `CCCCCCC(C)(C)c1cc(O)c2c(c1)OC(C)(C)C1CC=C(CO)C[C@H]21` (some centres undefined), the Potency in test [1] was 13100 nM (active). Besides, the Potency entry in test [2] was “inactive”.
As to `Cc1c(N)nc([C@H](CC(N)=O)NC[C@@H](N)C(N)=O)nc1C(=O)N[C@H](C(=O)N[C@@H](C)[C@H](O)[C@@H](C)C(=O)N[C@@H](C(=O)NCCc1nc(-c2nc(C(=O)NCCC[S+](C)C)cs2)cs1)[C@@H](C)O)C(O[C@H]1O[C@H](CO)[C@H](O)[C@@H](O)[C@H]1O[C@H]1O[C@H](CO)[C@@H](O)[C@H](OC(N)=O)[C@@H]1O)c1cnc[nH]1` (some centres undefined), the Potency result in test [1] and in test [2] was “inactive” each time.
On to `O=C(CBr)N1CC([N+](=O)[O-])([N+](=O)[O-])C1`, for which the Potency result in test [1] and in test [2] was “inactive” each time.
Consider `CC(=O)OC[C@H]1O[C@@H]([S-])[C@H](OC(C)=O)[C@@H](OC(C)=O)[C@@H]1OC(C)=O.CC[PH+](CC)CC.[Au]`, for which the Potency in test [1] was 1170 nM (active); in test [2], 3160 nM (active).
Turning to `C[C@@H]1CC[C@@]2(OC1)O[C@H]1C[C@H]3[C@@H]4CC=C5C[C@@H](O[C@@H]6O[C@H](CO)[C@@H](O[C@@H]7O[C@@H](C)[C@H](O)[C@@H](O)[C@H]7O)[C@H](O)[C@H]6O[C@@H]6O[C@@H](C)[C@H](O)[C@@H](O)[C@H]6O)CC[C@]5(C)[C@H]4CC[C@]3(C)[C@H]1[C@@H]2C`, the Potency entry in test [2] was “inactive”.
